# Data published in article PMC13541613, “GHT-SELEX demonstrates unexpectedly high intrinsic sequence specificity and complex DNA binding of many human transcription factors”.
# Experiments:
# Experiment in all cases: HT-SELEX; 20 mM HEPES pH 7, 140 mM KCl, 5 mM NaCl, 1 mM K2HPO4, 2 mM MgSO4, 100 uM EGTA, ZnSO4, 0.1% Tween20; room temperature, 1 h; high values mean tight binding
# Settings in all cases: protein: ivt; tags: eGFP (N-terminal); dsDNA, one strand shown
# ZNF721 full-length = ZNF721 full-length (Homo sapiens, UniProt Q8TF20-2 1-923)
# ZNF721 full-length, sequence (Q8TF20 other isoform, or with tags, fused parts or gaps): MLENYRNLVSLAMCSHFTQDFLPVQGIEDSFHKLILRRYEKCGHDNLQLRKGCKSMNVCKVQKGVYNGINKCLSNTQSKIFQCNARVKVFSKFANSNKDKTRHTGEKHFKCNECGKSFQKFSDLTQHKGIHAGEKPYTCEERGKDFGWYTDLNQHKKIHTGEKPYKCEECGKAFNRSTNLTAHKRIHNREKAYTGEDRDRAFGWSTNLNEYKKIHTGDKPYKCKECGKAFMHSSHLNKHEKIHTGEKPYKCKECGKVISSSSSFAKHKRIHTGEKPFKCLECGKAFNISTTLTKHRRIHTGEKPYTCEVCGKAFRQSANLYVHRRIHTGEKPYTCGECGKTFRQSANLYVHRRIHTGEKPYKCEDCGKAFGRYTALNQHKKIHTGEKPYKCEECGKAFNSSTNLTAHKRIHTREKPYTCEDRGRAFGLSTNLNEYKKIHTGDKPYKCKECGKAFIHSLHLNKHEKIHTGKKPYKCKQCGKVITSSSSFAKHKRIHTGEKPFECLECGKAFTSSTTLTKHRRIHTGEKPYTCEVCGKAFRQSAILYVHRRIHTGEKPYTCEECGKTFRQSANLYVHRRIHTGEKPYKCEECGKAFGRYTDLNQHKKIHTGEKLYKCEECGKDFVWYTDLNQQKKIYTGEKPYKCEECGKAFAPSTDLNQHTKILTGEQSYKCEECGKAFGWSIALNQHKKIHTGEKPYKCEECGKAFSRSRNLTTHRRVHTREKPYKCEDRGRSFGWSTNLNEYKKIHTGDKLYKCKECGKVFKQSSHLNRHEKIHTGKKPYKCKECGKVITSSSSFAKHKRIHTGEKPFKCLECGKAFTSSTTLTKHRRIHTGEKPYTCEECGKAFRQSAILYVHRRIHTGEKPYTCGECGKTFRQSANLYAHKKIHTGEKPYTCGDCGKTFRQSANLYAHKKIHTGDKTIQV
# Summary of the method: (§1)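 Full-length or DNA-binding-domain forms of a tagged transcription factor were produced in HEK293 lysate or cell-free extract and immobilised on beads. Incubation with a randomized 40-base DNA library ran for 1 h at room temperature in HEPES/KCl low-stringency buffer with Tween20, after which bound DNA was washed, heat-eluted, PCR-amplified over successive cycles and Illumina-sequenced. Binding strength is given as the relative k-mer count in selected reads, higher for tighter binding.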
# ZNF721 DBD1 = ZNF721 DBD1 (Homo sapiens, UniProt Q8TF20-2 29-461)
# ZNF721 DBD1, sequence (Q8TF20 17-449): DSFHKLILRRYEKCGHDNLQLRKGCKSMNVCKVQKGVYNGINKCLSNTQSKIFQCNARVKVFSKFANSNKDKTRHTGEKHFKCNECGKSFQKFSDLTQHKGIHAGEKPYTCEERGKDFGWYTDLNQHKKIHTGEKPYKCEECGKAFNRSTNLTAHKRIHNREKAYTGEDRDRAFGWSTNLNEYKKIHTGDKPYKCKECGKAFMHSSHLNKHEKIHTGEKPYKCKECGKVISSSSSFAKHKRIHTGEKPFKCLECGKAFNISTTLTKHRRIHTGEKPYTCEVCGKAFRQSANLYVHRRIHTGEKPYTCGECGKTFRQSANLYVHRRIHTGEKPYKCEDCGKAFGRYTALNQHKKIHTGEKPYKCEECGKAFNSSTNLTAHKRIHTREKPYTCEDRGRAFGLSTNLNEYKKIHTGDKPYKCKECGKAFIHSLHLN
# Summary of the method: as §1
# ZNF721 DBD2 = ZNF721 DBD2 (Homo sapiens, UniProt Q8TF20-2 395-923)
# ZNF721 DBD2, sequence (Q8TF20 383-911): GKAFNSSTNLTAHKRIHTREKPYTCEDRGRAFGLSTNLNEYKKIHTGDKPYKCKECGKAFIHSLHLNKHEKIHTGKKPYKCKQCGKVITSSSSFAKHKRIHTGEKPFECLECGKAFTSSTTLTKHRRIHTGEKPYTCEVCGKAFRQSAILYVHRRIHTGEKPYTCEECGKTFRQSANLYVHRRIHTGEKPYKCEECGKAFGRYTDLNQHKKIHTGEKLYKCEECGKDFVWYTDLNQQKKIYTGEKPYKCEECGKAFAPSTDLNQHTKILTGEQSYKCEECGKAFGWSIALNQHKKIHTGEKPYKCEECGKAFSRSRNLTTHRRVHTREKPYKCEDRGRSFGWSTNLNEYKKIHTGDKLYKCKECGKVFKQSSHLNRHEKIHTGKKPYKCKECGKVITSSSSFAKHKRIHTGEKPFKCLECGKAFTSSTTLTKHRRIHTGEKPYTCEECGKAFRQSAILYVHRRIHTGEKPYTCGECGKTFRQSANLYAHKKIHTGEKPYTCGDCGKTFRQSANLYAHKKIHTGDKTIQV
# Summary of the method: as §1
Sequence,binding signal (ZNF721 full-length) [relative 10-mer count],binding signal (ZNF721 DBD1) [relative 10-mer count],binding signal (ZNF721 DBD2) [relative 10-mer count]
CCGCCCCACC,0.257,0.00894,0.00407
AGCGTATCCA,0.221,0.0368,0.31
CCTACCCACC,0.124,0.00546,0.0101
AAAAAAAGGT,0.117,0.00583,0.0857
CCCCCACCCC,0.44,0.0205,0.00276
CAGGGTGGGG,0.111,0.00399,0.00384
CACCCCATCC,0.11,0.00372,0.00575
ACCCACCTCC,0.125,0.00505,0.00527
AAAAAGCATA,0.182,0.0303,0.0372
CGCCCCTCCC,0.158,0.00605,0.00336
CTCCCACCAC,0.11,0.00752,0.00599
CATACCCAAA,0.103,0.00583,0.0665
ACCCCCTCCC,0.158,0.00807,0.00503
ACCCCAACCC,0.128,0.00463,0.00348
ACAAAAAAAC,0.151,0.00188,0.0972
ATGGGGTGGG,0.125,0.00477,0.00551
AAAAAAGCAT,0.343,0.0588,0.067
CCCCTCCCGC,0.137,0.00665,0.00635
CACCCACCCC,0.325,0.0153,0.003
CCCACCTACC,0.111,0.00573,0.00659

Sequence,binding signal (ZNF721 full-length) [relative 10-mer count],binding signal (ZNF721 DBD1) [relative 10-mer count],binding signal (ZNF721 DBD2) [relative 10-mer count]
CCCCCCTCCA,0.13,0.0055,0.0024
CATCCCACCC,0.138,0.00527,0.00563
CCCCCCTACC,0.127,0.00569,0.0036
CCACTCCCCC,0.12,0.00436,0.00144
ACCCCACCGC,0.106,0.00408,0.00336
AGAAAGAAGC,0.136,0.0675,0.00216
AAGCAGTACC,0.153,0.0727,0.0326
CCAAAAAAAC,0.106,0.0017,0.082
CCACCCCCCC,0.32,0.0122,0.00336
AAAAAGCAGC,0.557,0.00835,0.477
CCACCCCAGC,0.102,0.00372,0.00252
AAAAAAGCGG,0.11,0.0255,0.0279
CACAAAAAAG,0.102,0.00853,0.0405
CCCACCCTAC,0.114,0.00748,0.0116
CCCCGTCCCC,0.212,0.00789,0.00192
CCCCCTCCGC,0.124,0.00725,0.00372
AAAAAGAGCA,0.108,0.0078,0.0193
ACGAAAAAAA,0.107,0.0146,0.0612
CCCCCACCCA,0.256,0.00931,0.00348
CCCACCCAGC,0.106,0.00307,0.003

Sequence,binding signal (ZNF721 full-length) [relative 10-mer count],binding signal (ZNF721 DBD1) [relative 10-mer count],binding signal (ZNF721 DBD2) [relative 10-mer count]
ACCCACCCCC,0.265,0.0111,0.00252
CAACCCCACC,0.149,0.00454,0.00384
CCCACCCTCC,0.252,0.0121,0.0115
AAAAAGCAGT,0.497,0.0214,0.383
CCCCCGCCTC,0.119,0.00509,0.0036
CCACCCCTCC,0.209,0.0108,0.00491
CCCCCCGCCA,0.113,0.00445,0.00372
GGGGGCGGGA,0.119,0.00537,0.00144
ACCACCCTCC,0.124,0.00523,0.00324
AAAGAAGCGT,0.12,0.0739,0.00348
ACCCCTCCAC,0.11,0.00472,0.00419
CACCCCCCGC,0.132,0.00537,0.00635
AAAAAAGCTC,0.21,0.0749,0.00515
CCCTACCCCC,0.153,0.0083,0.00587
CGAAAAAACA,0.153,0.0022,0.161
CCCCTCCACC,0.274,0.0117,0.00851
CCACCACCCC,0.455,0.0194,0.00419
CCCCCACCGC,0.192,0.00936,0.00479
AGCTATACCA,0.14,0.0816,0.003
ACCGCCCCAC,0.103,0.0033,0.00252
